# Test results from the supplement of paper PMC6555819.
# Experiments:
# Assay in all cases: PBM binding z-score (relative to random genomic background probes); higher = stronger binding; sequences stand for … in GC…GCGATTGACAGCGTAGAATGAAGG
# [1] = system: FXR:RXRa (NR concentration 270 nM, RXRa partner concentration 90 nM)
# Outline: (§1)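 Random background probes are the reference for binding z-scores. These scores derive from regression-normalized fluorescence on custom Agilent 4×180K protein-binding microarrays incubated 1 h with ligand-free nuclear receptor dimers. Binding was detected with antibodies against each partner (one per run).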
# [2] = system: LXRa:RXRa (NR concentration 270 nM, RXRa partner concentration 90 nM)
# Outline: as §1
# [3] = system: LXRa homodimer (NR concentration 270 nM)
# Outline: as §1
# [4] = system: LXRb:RXRa (NR concentration 270 nM, RXRa partner concentration 90 nM)
# Outline: as §1
# [5] = system: LXRb homodimer (NR concentration 270 nM)
# Outline: as §1
# [6] = system: PPARa:RXRa (NR concentration 270 nM, RXRa partner concentration 90 nM)
# Outline: as §1
# [7] = system: PPARg:RXRa (NR concentration 180 nM, RXRa partner concentration 90 nM)
# Outline: as §1
# [8] = system: PPARg:RXRa 270nM:90nM, anti-RXR (NR concentration 270 nM, RXRa partner concentration 90 nM)
# Outline: as §1
# [9] = system: PPARg:RXRa 30nM:10nM, anti-RXR (NR concentration 30 nM, RXRa partner concentration 10 nM)
# Outline: as §1
# [10] = system: PPARg:RXRa 90nM:30nM, anti-RXR (NR concentration 90 nM, RXRa partner concentration 30 nM)
# Outline: as §1
Sequence,PBM binding z-score [1],PBM binding z-score [2],PBM binding z-score [3],PBM binding z-score [4],PBM binding z-score [5],PBM binding z-score [6],PBM binding z-score [7],PBM binding z-score [8],PBM binding z-score [9],PBM binding z-score [10]
TCTTGTAGATCAAGCAGGTTAAGAAAGCCTGAGT,0.0308,0.414,-0.381,0.385,-0.415,0.741,-0.57,1.21,2.46,1.7
TATACAGGGTCAAAGTCCAGAGTACGAATGTCGA,6.87,6.67,3.54,5.33,3.32,5.98,6.93,6.5,3.78,5.77
TTACCAAGGTGAAAGGTTGTTGATGCACGCCTTG,1.23,1.15,-0.416,1,-0.595,3.78,5.72,6.02,4.55,6.25
CAAACTAGGTGACAGAGGTCAAAGTCCGTGCGTA,4.84,5.47,4.88,5,1.14,5.75,7.83,6.75,4.75,6.85
GCTAGTTGGTCAGTAAAAGGTCAGACACCGGTCG,1.99,3.15,2.83,2.74,0.106,3.24,1.79,3.25,1.03,2.7
GCAGACAGGTGAAACGCAGGCAACTCAGGGTGGC,-0.553,-0.232,-0.806,-0.499,-1.09,0.513,0.448,-0.314,-0.566,-0.565
CGAACGAGGGCATGAGTTGACAGCAAATGCCGAT,0.601,0.522,-0.133,0.145,-1.11,1.81,1.53,1.54,-0.213,0.897
TGTTGTAGATCAAGCAGGTTAAGAAAGCCTGAGT,-0.212,-0.245,-0.47,-0.0172,-0.215,0.282,-0.51,-0.0645,-0.0716,-0.0785
ACTAGCAGGCCAAGGGTTACTCAAGATTAGTCCG,0.239,2.23,-0.412,0.935,-0.494,2.61,4.88,5.61,4.58,5.71
CGTCCAAGGTCATAGGAGGTCAGCGAAGACAGAT,7.87,7.84,5.46,6.23,1.15,6.44,6.36,5.99,2.57,4.9
GCGACTGGGGCATCAGCAGTTTACCATAACTTAA,-0.0811,-0.328,-0.256,0.505,-0.674,0.605,0.756,1.18,-0.193,0.414
CAAACTAAGTCACGAAAGGTCAAAGTCGAATGAC,5.23,6.68,6.01,5.99,2.17,5.89,4.13,4.96,2.48,4.04
CCAGACAGGTAAAAGGTAACTCAGTCTGGTACGC,-0.0774,0.12,-0.25,0.125,-0.535,2.14,3.01,3.82,2.27,3.94
TTACCAAGGTGAGCTGAGGTGGTTGATCCAACTC,-0.284,-0.505,-0.878,-0.761,-1.22,0.275,-0.0433,0.188,-0.313,0.186
TCTGCTAGGTCAGTAGGTCAGCTAACGAGCTGCC,1.81,1.55,0.12,1.18,-0.0966,3.55,4.84,5,2.51,4.29
TAGCCTAGGTCGTGCGGGCCAGTATAGTGTCGGC,-0.111,-0.0321,-0.956,-0.439,-0.768,0.275,-0.525,-0.186,-0.812,-0.477
TAGCCTAGGTCATGCAGGCCAGTATAGTGTCGGC,3.92,2.91,0.151,1.7,-0.186,3.38,2.19,2.37,0.209,1.34
CCTACTAGGCCATCAGGTCATTGATATCAACGTT,2.15,1.63,1.62,2.16,0.844,3.19,3.75,4,2.04,3.5
TAGCTTAGGTCATGCGGGCCAGTATAGTGTCGGC,4.63,3.38,0.514,1.93,0.519,3.57,1.32,1.95,0.0747,0.973
CGTCAAAGTACAACTAAGGTAACGTAAAGCACGC,0.707,0.122,0.142,0.219,0.198,0.548,0.918,0.504,0.132,0.467
TCTAGCAGGCCAGAGGGTCACTCACGAGGTACGG,0.586,0.658,-0.609,1.13,-1.2,2.2,1.46,2.63,1.82,2.54
CCACACAGGTGAAAGGTAACTCAGTCTGGTACGC,1.02,1.03,0.186,1.15,-0.0183,3.42,5.45,5.54,3.68,5.21
GATACAGGGTCAGCTAGAGGCCAGAGTGTGGAAA,4.82,3.13,-0.348,2.53,-0.522,4.62,3.38,3.34,0.644,2.07
ATAGGTAGGTTAGCTGGGGTCATTCAGACTAGGC,4.92,5.76,2.97,4.81,1.29,4.82,2.59,3.65,1.45,2.69
